From publication PMC5540273 (PLoS ONE, 2017)

Tests used:
Conditions in all cases: concentration: 1 μM, replicates: in singlicate; n = 1
PKAC-alpha = system: T1, PKAC-alpha
T1 construct: gene PRKACA

PKAC-beta = system: T2, PKAC-beta
T2 construct: gene PRKACB

PKMYT1 = system: PKMYT1
PKN1 = system: PKN1
PKN2 = system: PKN2
PLK1 = system: PLK1
PLK2 = system: PLK2
PLK3 = system: PLK3
PLK4 = system: PLK4
PRKCD = system: PRKCD
PRKCE = system: PRKCE
PRKCH = system: PRKCH
PRKCI = system: PRKCI
PRKCQ = system: PRKCQ
PRKD1 = system: PRKD1
PRKD2 = system: PRKD2
PRKD3 = system: PRKD3
PRKG1 = system: PRKG1
PRKG2 = system: PRKG2
PRKR = system: T3, PRKR
T3 construct: gene EIF2AK2
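Note: KINOMEscan kinase panel screen.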

SMILES	%Inh (PKAC-alpha) [%]	%Inh (PKAC-beta) [%]	%Inh (PKMYT1) [%]	%Inh (PKN1) [%]	%Inh (PKN2) [%]	%Inh (PLK1) [%]	%Inh (PLK2) [%]	%Inh (PLK3) [%]	%Inh (PLK4) [%]	%Inh (PRKCD) [%]	%Inh (PRKCE) [%]	%Inh (PRKCH) [%]	%Inh (PRKCI) [%]	%Inh (PRKCQ) [%]	%Inh (PRKD1) [%]	%Inh (PRKD2) [%]	%Inh (PRKD3) [%]	%Inh (PRKG1) [%]	%Inh (PRKG2) [%]	%Inh (PRKR) [%]
COc1cccc(-n2cnc3c(N)ncnc32)c1 [SKF-97416]	11	20	10	0	24	58	43	18	21	6	33	0	25	1	0	0	0	19	14	13
CCc1nc(-c2cccc(C)c2)c(-c2ccncc2)s1	0	7	8	6	0	0	0	14	0	0	0	0	28	6	0	26	9	0	11	0
O=C(Nc1ccc2c(c1)OCO2)NC1CCN(c2ccnc(NCc3ccc(F)cc3)n2)CC1 [GSK1379859]	12	0	0	0	0	0	0	0	9	7	0	16	0	18	0	0	34	0	0	0
CC(C)(C)c1ccc(C(=O)Nc2cn3cc(-c4ccccc4)ccc3n2)cc1	0	7	0	0	16	0	0	13	40	0	5	0	10	37	8	19	4	1	0	0
FC(F)(F)c1ccc(-c2ncn(CCCN3CCOCC3)c2-c2ccncc2)cc1 [SB-217780]	0	10	0	43	48	5	0	0	3	87	35	0	19	30	0	0	0	29	25	0
COc1cc(Nc2nccc(N3CCC(NC(=O)C(C)c4ccc(Cl)cc4)C3)n2)cc(OC)c1OC (stereo not drawn) [GSK1379757]	0	0	0	19	0	0	0	0	0	0	0	14	0	0	0	0	0	1	4	0
C[C@@H]1CC[C@H](C(=O)NC2CCCCC2)CN1c1cc(-c2ccc3c(N)n[nH]c3c2)nc(N)n1 [GSK2291363]	32	18	6	0	0	8	0	0	0	8	14	34	37	34	0	12	26	17	0	14
COC(=O)c1c(-c2ccccc2)c2cc(Br)ccc2c(=O)n1Cc1ccc(S(C)(=O)=O)cc1	11	0	0	1	0	0	17	15	32	0	1	4	0	37	0	0	0	0	8	0
Nc1n[nH]c2ncc(-c3ccccc3)cc12 [SB-517081]	0	0	2	0	0	0	11	0	15	0	16	72	21	3	4	0	0	0	0	0
Nc1n[nH]c2nnc(-c3ccccc3)c(-c3ccccc3)c12 [GW554060]	0	16	0	20	3	8	0	0	0	3	15	14	16	12	0	0	17	0	0	0
Cl.c1ccc(Cn2cnc3cc(Nc4ncnc5ccccc45)ccc32)cc1 [GW272142]	0	0	0	0	0	0	0	0	0	0	4	0	0	0	0	1	0	0	0	0
COc1ccc(-c2cc3c(C)nc(N)nc3n([C@H]3CC[C@H](O)CC3)c2=O)cn1	0	0	32	0	10	0	0	0	0	0	36	0	0	0	3	0	0	0	0	0
CCC(=O)c1c(-c2ccccc2)c2cc(Cl)ccc2c(=O)n1Cc1cc(S(C)(=O)=O)n(CC(F)F)n1	0	0	0	0	0	0	24	13	0	9	0	6	0	8	0	0	0	0	0	0
CN1C(=O)C(Nc2ccccc2)=C(c2ccccc2)C1=O [SB-300079]	2	0	2	0	0	4	12	16	0	7	16	0	0	0	0	0	0	18	0	76
Cn1c(=O)c(F)c(Nc2ccc(I)cc2F)c2c(=O)n(OC[C@H](O)CO)cnc21	10	35	0	0	0	14	0	0	4	4	0	0	34	6	0	0	0	8	7	0
CCS(=O)(=O)c1ccc(OC)c(Nc2ncc(-c3ccc(F)cc3)o2)c1.Cl [GW591947]	0	14	7	0	15	0	0	0	0	2	0	18	11	0	0	0	0	45	0	0
COc1ccc(-c2cc3c(C)nc(N)nc3n([C@H]3CC[C@H](OCCO)CC3)c2=O)cn1	3	0	0	5	0	0	0	0	1	2	14	0	18	0	2	0	9	0	0	0
Cc1cc(Nc2nc(-c3cccc(C)n3)nc3ccccc23)ccn1 [GW872411]	0	0	24	0	0	0	0	1	0	8	0	0	0	0	99.4	99.9	76	14	0	0
COc1cc2nccc(Nc3cccc(Oc4ccccc4)c3)c2cc1OC.Cl [GW284543]	0	10	0	0	0	0	0	0	0	5	0	0	18	1	0	0	31	3	0	0
COc1cc2ncn(-c3cc(OCc4ccc(S(C)(=O)=O)cc4)c(C(N)=O)s3)c2cc1OC [GW869979]	0	0	0	8	0	98.3	98.9	92.3	3	0	20	0	12	0	0	0	18	0	0	0
COc1ccc(CNC(=O)NC2CCN(c3ccnc(Nc4ccc(F)cc4)n3)C2)cc1 (stereo not drawn) [GSK1379706]	0	0	10	14	0	10	0	0	19	0	27	12	0	15	0	14	15	0	20	15
